Values joined by “and” are separate entries in the source; they are usually repeats but may differ in a detail not shown here. Equal values may be shown once. Where a structure was tested more than once in an assay, its records may differ in their call. Active and inactive are the calls of the source. The calls were made as follows: active = hit-call score of the fitted dose curve at least 0.9, where 1 is the maximum; inactive = score below 0.9.
How the values were obtained:
[1] = ATG_M_32_CIS: Attagene CIS-FACTORIAL HepG2 Assay for M32 Transcription Factor (Internal Marker) (AID 2282949); conditions: HepG2 Attagene cis-factorial M32 reporter, mRNA; actives raise or lower the signal;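 also: background control marker of the multiplexed CIS panel rather than a real target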
Procedure, shortened: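 Following 24 h chemical exposure of HepG2 cells transiently expressing cis-promoter reporter constructs, reporter transcript levels were determined by RT-PCR with fluorescent labelling and capillary electrophoresis, then fitted bidirectionally against DMSO.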

[2] = ATG_M_06_CIS: Attagene CIS-FACTORIAL HepG2 Assay for M06 Transcription Factor (Internal Marker) (AID 2282950); conditions: HepG2 Attagene CIS-FACTORIAL M06 internal marker reporter; actives raise or lower the signal
Procedure, shortened: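 Read-out is fluorescence of labelled reporter cDNA fragments resolved by capillary electrophoresis after RT-PCR. Cells: HepG2 carrying transfected cis-promoter reporter units, treated 24 h. Gain or loss of signal fitted relative to DMSO.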

[3] = molecular target: Hypoxia-inducible factor 1-alpha (Homo sapiens) (UniProt Q16665); assay: ATG_HIF1a_CIS: Attagene CIS-FACTORIAL HepG2 Assay for human Hypoxia Inducible Factor 1 (HIF1A) (AID 2282951); conditions: HepG2 Attagene cis-factorial HIF1a reporter transcription; actives raise or lower the signal
Hypoxia-inducible factor 1-alpha (Homo sapiens), sequence (Q16665 whole entry, looked up): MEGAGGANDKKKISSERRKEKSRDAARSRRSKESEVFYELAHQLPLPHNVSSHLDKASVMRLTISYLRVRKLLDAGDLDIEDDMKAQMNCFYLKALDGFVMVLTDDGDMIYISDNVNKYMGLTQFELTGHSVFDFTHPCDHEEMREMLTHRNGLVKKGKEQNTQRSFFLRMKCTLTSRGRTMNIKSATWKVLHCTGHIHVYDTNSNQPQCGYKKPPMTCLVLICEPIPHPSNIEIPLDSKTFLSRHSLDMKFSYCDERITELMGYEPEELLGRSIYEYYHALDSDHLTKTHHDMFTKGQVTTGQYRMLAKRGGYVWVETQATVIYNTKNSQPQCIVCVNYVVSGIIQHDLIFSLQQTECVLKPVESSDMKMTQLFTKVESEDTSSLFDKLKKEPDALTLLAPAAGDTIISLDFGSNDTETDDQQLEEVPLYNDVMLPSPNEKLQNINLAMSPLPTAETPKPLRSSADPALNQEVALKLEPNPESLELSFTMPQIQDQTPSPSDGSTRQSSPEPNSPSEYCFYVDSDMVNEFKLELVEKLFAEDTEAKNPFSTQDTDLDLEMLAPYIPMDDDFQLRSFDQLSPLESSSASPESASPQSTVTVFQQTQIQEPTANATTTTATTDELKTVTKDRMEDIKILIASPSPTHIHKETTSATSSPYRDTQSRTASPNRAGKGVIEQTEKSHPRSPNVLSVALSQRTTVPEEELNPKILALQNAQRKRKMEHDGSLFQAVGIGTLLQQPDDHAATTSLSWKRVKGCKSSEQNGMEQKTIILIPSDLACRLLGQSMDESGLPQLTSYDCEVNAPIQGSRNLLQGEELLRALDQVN
Procedure, shortened: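 RT-PCR/capillary electrophoresis fluorescence readout of reporter transcripts from endogenous-TF-driven cis elements in transfected HepG2 cells, 24 h exposure; activity fitted in both directions against DMSO controls.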

[4] = molecular target: Hepatocyte nuclear factor 6 (Homo sapiens) (UniProt Q9UBC0); assay: ATG_HNF6_CIS: Attagene CIS-FACTORIAL HepG2 Assay for human Hepatocyte Nuclear Factor 6 (HNF6) (AID 2282952); conditions: HepG2 Attagene cis-factorial HNF6 reporter transcription; actives raise or lower the signal
Hepatocyte nuclear factor 6 (Homo sapiens), sequence (Q9UBC0 whole entry, looked up, the tested form may be a part): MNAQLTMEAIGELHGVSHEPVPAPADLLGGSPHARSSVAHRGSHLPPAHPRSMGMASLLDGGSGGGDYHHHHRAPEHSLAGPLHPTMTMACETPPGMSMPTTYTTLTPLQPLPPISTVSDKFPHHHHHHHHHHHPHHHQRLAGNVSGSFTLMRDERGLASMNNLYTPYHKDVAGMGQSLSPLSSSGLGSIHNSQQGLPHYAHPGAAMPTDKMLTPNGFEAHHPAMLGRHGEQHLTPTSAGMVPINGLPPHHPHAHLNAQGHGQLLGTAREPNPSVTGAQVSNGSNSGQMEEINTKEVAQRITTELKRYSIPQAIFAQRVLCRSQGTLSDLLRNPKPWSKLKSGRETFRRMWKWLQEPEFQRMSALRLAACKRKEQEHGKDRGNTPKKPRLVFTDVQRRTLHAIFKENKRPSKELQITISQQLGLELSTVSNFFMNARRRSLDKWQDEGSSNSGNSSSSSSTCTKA
Procedure, shortened: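 Reporter mRNA induction or loss in HepG2 after 24 h exposure; transient cis-MRTU transfection; fragments quantified by capillary electrophoresis; bidirectional analysis, DMSO as negative control.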

[5] = molecular target: Heat shock factor protein 1 (Homo sapiens) (UniProt Q00613); assay: ATG_HSE_CIS: Attagene CIS-FACTORIAL HepG2 Assay for human Heat Shock Transcription Factor 1 (HSE) (AID 2282953); conditions: HepG2 HSE cis-reporter, Attagene RNA transcription; actives raise or lower the signal
Heat shock factor protein 1 (Homo sapiens), sequence (Q00613 whole entry, looked up): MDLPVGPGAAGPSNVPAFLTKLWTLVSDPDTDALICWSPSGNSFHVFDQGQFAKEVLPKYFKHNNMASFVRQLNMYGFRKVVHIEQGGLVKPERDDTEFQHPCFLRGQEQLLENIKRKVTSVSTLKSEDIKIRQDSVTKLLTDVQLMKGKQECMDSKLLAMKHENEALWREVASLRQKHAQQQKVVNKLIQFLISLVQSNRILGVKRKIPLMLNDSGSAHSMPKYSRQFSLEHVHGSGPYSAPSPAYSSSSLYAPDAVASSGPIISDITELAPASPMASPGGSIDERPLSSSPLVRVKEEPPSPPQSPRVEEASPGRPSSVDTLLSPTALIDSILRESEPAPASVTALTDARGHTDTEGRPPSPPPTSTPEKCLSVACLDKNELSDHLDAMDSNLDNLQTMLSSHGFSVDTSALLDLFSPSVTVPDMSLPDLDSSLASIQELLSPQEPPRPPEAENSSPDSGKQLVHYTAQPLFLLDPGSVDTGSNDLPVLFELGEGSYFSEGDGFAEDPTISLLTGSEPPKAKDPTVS
Procedure, shortened: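 HepG2, transient MRTU transfection, cis-promoter reporters (endogenous TF activity). 24 h compound. RNA → oligo(dT) RT → PCR → 6-FAM primer extension → HpaI cut → CE. Bidirectional fit vs DMSO.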

[6] = ATG_PBREM_CIS: Attagene CIS-FACTORIAL HepG2 Assay for human Phenobarbital-responsive Enhancer Module (PBREM) (AID 2282955); conditions: HepG2 PBREM cis-reporter, Attagene multiplexed transcription; actives raise or lower the signal
Procedure, shortened: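 Reporter mRNA read by RT-PCR, 6-FAM primer extension, HpaI digestion and capillary electrophoresis. Transfected HepG2 cells, 24 h compound exposure. Gain or loss of signal fitted bidirectionally relative to DMSO baseline.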

[7] = molecular target: Paired box protein Pax-6 (Homo sapiens) (UniProt P26367); assay: ATG_Pax6_CIS: Attagene CIS-FACTORIAL HepG2 Assay for human Paired Box 6 (PAX6) (AID 2282956); conditions: HepG2 CIS-FACTORIAL PAX6 reporter transcription, RNA readout; actives raise or lower the signal
Paired box protein Pax-6 (Homo sapiens), sequence (P26367 whole entry, looked up): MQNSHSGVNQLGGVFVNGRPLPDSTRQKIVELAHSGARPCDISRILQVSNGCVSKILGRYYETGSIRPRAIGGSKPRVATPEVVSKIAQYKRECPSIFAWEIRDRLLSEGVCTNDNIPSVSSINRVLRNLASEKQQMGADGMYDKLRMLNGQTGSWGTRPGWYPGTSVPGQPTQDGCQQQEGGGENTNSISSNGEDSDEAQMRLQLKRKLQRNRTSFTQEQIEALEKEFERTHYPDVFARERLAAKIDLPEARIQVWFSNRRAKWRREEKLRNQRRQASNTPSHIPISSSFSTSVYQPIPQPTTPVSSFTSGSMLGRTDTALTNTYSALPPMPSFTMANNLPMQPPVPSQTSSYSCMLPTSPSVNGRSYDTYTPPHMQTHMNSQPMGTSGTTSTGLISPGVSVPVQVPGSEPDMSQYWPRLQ
Procedure, shortened: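 HepG2 cells transiently transfected with cis-promoter-driven multiplexed reporter units sensing endogenous transcription factor activity; 24 h chemical exposure. Reporter mRNA quantified by RT-PCR, 6-FAM labelling, HpaI digestion and capillary electrophoresis; bidirectional fit versus DMSO baseline.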

[8] = ATG_PXRE_CIS: Attagene CIS-FACTORIAL HepG2 Assay for human Pregnane X Receptor Element (PXRE) (AID 2282957); conditions: HepG2 Attagene CIS-FACTORIAL PXRE reporter, mRNA; actives raise or lower the signal
Procedure, shortened: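 Transiently transfected HepG2 cells were dosed and incubated for 24 h. RNA was then isolated, DNase-treated, reverse-transcribed and reporter sequences amplified. Labeled, HpaI-digested fragments were quantified by capillary electrophoresis against DMSO.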

[9] = ATG_PPRE_CIS: Attagene CIS-FACTORIAL HepG2 Assay for human Peroxisome Proliferator-activated Response Element (PPRE) (AID 2282958); conditions: HepG2 PPRE cis-element reporter, Attagene transcription factor profiling; actives raise or lower the signal
Procedure, shortened: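 Read-out: fluorescent reporter mRNA fragments resolved by capillary electrophoresis after RT-PCR. HepG2 cells carried transiently transfected PPRE-driven cis reporter constructs and were dosed for 24 h; gain or loss of signal fitted relative to DMSO.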

[10] = ATG_MRE_CIS: Attagene CIS-FACTORIAL HepG2 Assay for human Metal Responsive Element (MRE) (AID 2282954); conditions: HepG2 MRE cis-reporter transcription, Attagene multiplex; actives raise or lower the signal
Procedure, shortened: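 HepG2 cells transiently transfected with multiple cis-element reporter units measure endogenous MTF1-driven transcription. After 24 h compound exposure, reporter mRNA is quantified by RT-PCR with 6-FAM labelling, HpaI digestion and capillary electrophoresis; bidirectional fits versus DMSO.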

Measured: AC50

O=CC(F)(F)C(F)(F)C(F)(F)C(F)F
not listed: [10]
inactive: all other assays above

C=CC(C)(CCC=C(C)C)OC(C)=O (centres undefined)
active: [8] 22.8 µM
not listed: [10]
inactive: all other assays above

O=C(CCCN1CCC(O)(c2ccc(Cl)cc2)CC1)c1ccc(F)cc1
inactive: [2]
active: [1] 62.4 µM | [10] 33.4 µM | [7] 51.2 µM

CCOC(C)=O
not listed: [10]
inactive: all other assays above

CCCCCC(C)OC(=O)COc1ccc(Cl)c2cccnc12 (centres undefined)
active: [8] 7.22 µM
not listed: [10]
inactive: all other assays above

CC(=O)Nc1ccc(O)cc1
not listed: [3] | [4]
inactive: all other assays above

O=C1OC2(c3ccccc31)c1cc(I)c(O)c(I)c1Oc1c2cc(I)c(O)c1I
active: [3] 21.2 µM and 34.4 µM | [10] 36.3 µM and 35.2 µM | [6] 21 µM and 18.6 µM | [7] 37.6 µM | [8] 12.8 µM and 4.37 µM and 8.03 µM
inactive: [1] | [3] | [4] | [5] | [10] | [6] | [7]

C/C=C/C(=O)C1=C(C)CCCC1(C)C
active: [4] 65.5 µM | [5] 63.7 µM | [7] 39.7 µM | [8] 2.03 µM
not listed: [10]
inactive: all other assays above

CCOC(=O)c1nc(C(Cl)(Cl)Cl)n(-c2ccc(Cl)cc2Cl)n1
inactive: [2] | [3] | [7] | [9]
active: [1] 63.9 µM | [4] 160 µM | [5] 65.8 µM | [6] 100 µM | [8] 2.06 µM

c1ccc(CNc2ncnc3c2ncn3C2CCCCO2)cc1 (centres undefined)
active: [6] 23.3 µM | [8] 4.73 µM
not listed: [10]
inactive: all other assays above

COc1cccc(O)c1
not listed: [10]
inactive: all other assays above

CN(C)c1ccc(C(=C2C=CC(=[N+](C)C)C=C2)c2ccccc2)cc1
active: [4] 8.34 µM | [5] 1.46 µM and 1.26 µM | [7] 1.43 µM and 1.44 µM
inactive: [1] | [3] | [4] | [6]

FC(F)=C(F)C(F)(F)C(F)(F)C(F)(F)C(F)F
not listed: [10]
inactive: all other assays above

FC(F)(F)N1C(F)(F)C(F)(F)OC(F)(F)C1(F)F
not listed: [10]
inactive: all other assays above

CN(Cc1cnc2nc(N)nc(N)c2n1)c1ccc(C(=O)N[C@@H](CCC(=O)O)C(=O)O)cc1
active: [8] 58.9 µM
not listed: [3] | [9]
inactive: all other assays above

CC(C)(O)C(=O)c1ccccc1
not listed: [8] | [10]
inactive: all other assays above

NNC(=O)CCCCC(=O)NN
not listed: [10]
inactive: all other assays above

CCCCc1ccc2ccccc2c1S(=O)(=O)O
not listed: [8] | [10]
inactive: all other assays above

Cc1ccc2ccc3ccc(C)cc3c2c1
active: [8] 8.1 µM
not listed: [10]
inactive: all other assays above

Cc1cc(=O)oc2cc(O)ccc12
inactive: [1] | [2] | [4] | [5] | [10] | [6] | [7]
active: [6] 42.3 µM | [8] 8.35 µM and 25.5 µM

CC1=NN(c2ccccc2)C(=O)C1
active: [8] 66.2 µM and 60 µM
not listed: [3] | [6]
inactive: all other assays above

CCCCc1oc2ccccc2c1C(=O)c1cc(I)c(OCCN(CC)CC)c(I)c1
active: [1] 127 µM | [2] 89.1 µM | [3] 7.78 µM | [7] 20.2 µM | [8] 1.44 µM
inactive: [5] | [9]

Cc1ccccc1C(OCCN(C)C)c1ccccc1 (centres undefined)
inactive: [1] | [2] | [4] | [5] | [6] | [7] | [8] | [9]
active: [8] 27 µM

O=C1NS(=O)(=O)c2ccccc21
active: [8] 55.9 µM
inactive: [1] | [2] | [3] | [4] | [10] | [7] | [8] | [9]

Oc1cc2ccccc2cc1O
active: [9] 100 µM
not listed: [10]
inactive: all other assays above

CS(=O)(=O)c1ccc([C@@H](CC2CCCC2)C(=O)Nc2cnccn2)cc1Cl
inactive: [1] | [2] | [6]
active: [3] 64.4 µM | [5] 150 µM | [10] 113 µM | [7] 73.9 µM | [8] 1.91 µM

CN(C)CCOC(c1ccccc1)c1ccccc1
inactive: [1] | [2] | [5] | [10] | [7]
active: [8] 151 µM

CC[N+](CC)(CC)Cc1ccccc1
not listed: [10]
inactive: all other assays above

CCCCC=O
inactive: [1] | [2] | [3] | [4] | [5] | [7]

CC(C)(C)c1ccc(CCC=O)cc1
active: [8] 22.3 µM
not listed: [2]
inactive: all other assays above

CCOC=C(C(=O)OCC)C(=O)OCC
active: [8] 27.6 µM
not listed: [2]
inactive: all other assays above

Oc1cccc2c(O)cccc12
active: [8] 27.1 µM
not listed: [2]
inactive: all other assays above

Oc1ccc(Cc2ccccc2O)cc1
active: [8] 46 µM
not listed: [2]
inactive: all other assays above

— PubChem BioAssay (EPA / NIEHS)
